Measured values as given in PubChem BioAssay AID1159580 (chemical genetic matrix, 2015).
Out of some 5,500 compounds screened, about 2,000 (36%) were called active. Another 18% or so got no clear call; they are omitted. No stated cut-off is given here; in the data, active means normalized growth mostly below about 0.91 (no sharp cut-off); inconclusive means no clear call, values can overlap the other calls; inactive means mostly above about 0.92. The list shows a part of the results.

Assay: chemical genetic growth profiling, strain panel (AID 1159580);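 further: tested at 20 µM; growth read once vehicle control cultures reached saturation at 30 °C; 1 = growth at the plate median or of vehicle wells; lower values mean less growth of the strain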
Settings: S. cerevisiae deletion strains, growth OD
[1] = locus YAR019C, strain CDC15, hits give low values
[2] = locus YBL105C, strain PKC1, hits give low values
[3] = locus YBR135W, strain CKS1, hits give low values
[4] = locus YBR136W, strain MEC1, hits give low values
[5] = locus YBR160W, strain CDC28, hits give low values
[6] = locus YDL017W, strain CDC7, hits give low values
[7] = locus YDL028C, strain MPS1, hits give low values
[8] = locus YDL101C, strain DUN1, hits give low values
[9] = locus YDL108W, strain KIN28, hits give low values
[10] = locus YDL132W, strain cdc53, hits give low values
[11] = locus YDL214C, strain PRR2, hits give low values
[12] = locus YDR052C, strain DBF4, hits give low values
[13] = locus YDR054C, strain cdc34, hits give low values
[14] = locus YDR226W, strain ADK1, hits give low values
[15] = locus YDR477W, strain SNF1, hits give low values
[16] = locus YER123W, strain YCK3, hits give low values
[17] = locus YER133W, strain GLC7, hits give low values
[18] = locus YFL009W, strain cdc4, hits give low values
[19] = locus YFL029C, strain CAK1, hits give low values
[20] = locus YFR003C, strain YPI1, hits give low values
[21] = locus YFR019W, strain FAB1, hits give low values
[22] = locus YFR028C, strain CDC14, hits give low values
[23] = locus YGR040W, strain KSS1, hits give low values
[24] = locus YGR052W, strain FMP48, hits give low values
[25] = locus YGR092W, strain DBF2, hits give low values
[26] = locus YHR030C, strain SLT2, hits give low values
[27] = locus YHR079C, strain IRE1, hits give low values
[28] = locus YHR082C, strain KSP1, hits give low values
[29] = locus YHR205W, strain SCH9, hits give low values
[30] = locus YIL147C, strain SLN1, hits give low values
[31] = locus YJL095W, strain BCK1, hits give low values
[32] = locus YJL157C, strain FAR1, hits give low values
[33] = locus YJR016C, strain ILV3, hits give low values
[34] = locus YJR066W, strain TOR1 (second series), hits give low values
[35] = locus YJR066W, strain TOR1, hits give low values
[36] = locus YKL048C, strain ELM1, hits give low values
[37] = locus YKL067W, strain YNK1, hits give low values
[38] = locus YKL101W, strain HSL1, hits give low values
[39] = locus YKL193C, strain SDS22, hits give low values
[40] = locus YKL203C, strain TOR2, hits give low values
[41] = locus YLR113W, strain HOG1, hits give low values
[42] = locus YLR133W, strain CKI1, hits give low values
[43] = locus YLR403W, strain SFP1, hits give low values
[44] = locus YML070W, strain DAK1, hits give low values
[45] = locus YMR001C, strain CDC5, hits give low values
[46] = locus YMR205C, strain PFK2 (second series), hits give low values
[47] = locus YMR277W, strain FCP1, hits give low values
[48] = locus YNL006W, strain LST8, hits give low values
[49] = locus YNL020C, strain ARK1, hits give low values
[50] = locus YNL161W, strain CBK1, hits give low values
[51] = locus YNL183C, strain NPR1, hits give low values
[52] = locus YNL207W, strain RIO2, hits give low values
[53] = locus YNL222W, strain SSU72, hits give low values
[54] = locus YNL307C, strain MCK1 (second series), hits give low values
[55] = locus YOL078W, strain AVO1, hits give low values
[56] = locus YOL136C, strain PFK27, hits give low values
[57] = locus YOR061W, strain CKA2, hits give low values
[58] = locus YOR119C, strain RIO1, hits give low values
[59] = locus YOR231W, strain MKK1, hits give low values
[60] = locus YOR329C, strain SCD5, hits give low values
[61] = locus YPL031C, strain PHO85, hits give low values
[62] = locus YPL153C, strain RAD53, hits give low values
[63] = locus YPL204W, strain HRR25, hits give low values
[64] = locus YPL209C, strain IPL1, hits give low values
[65] = locus YPL256C, strain CLN2, hits give low values
[66] = locus YPR025C, strain CCL1, hits give low values
[67] = locus YPR106W, strain ISR1, hits give low values
[68] = locus YPR111W, strain DBF20, hits give low values
[69] = strain NNK1, hits give low values
[70] = strain TSCII, hits give low values

Measured: normalized growth

CC(=O)Nc1ccc(S(=O)(=O)Nc2ccccc2Oc2ccc(Cl)cc2Cl)cc1
inactive: [1] 0.998 | [2] 0.996 | [3] 0.993 | [4] 0.993 | [5] 0.996 | [6] 0.997 | [7] 0.995 | [8] 1 | [9] 0.999 | [10] 0.995 | [11] 0.984 | [12] 0.993 | [13] 0.986 | [14] 1 | [15] 0.983 | [16] 1.02 | [17] 0.991 | [18] 0.993 | [19] 0.985 | [20] 0.999 | [21] 0.993 | [22] 0.993 | [23] 0.986 | [24] 1.09 | [25] 1 | [26] 1 | [27] 1.01 | [28] 1.04 | [29] 0.987 | [30] 0.992 | [31] 1.03 | locus YJL128C, strain PBS2, hits give low values 0.965 | [32] 0.992 | [33] 0.996 | [34] 0.97 | [35] 1.01 | [36] 0.986 | [37] 0.985 | [38] 0.98 | [39] 0.994 | [40] 1.04 | [41] 0.959 | [42] 0.98 | [43] 0.995 | [44] 1.01 | [45] 0.999 | [46] 0.99 | [47] 0.995 | [48] 0.999 | [49] 0.992 | [50] 0.995 | [51] 1.01 | [52] 0.995 | [53] 0.995 | [54] 1.01 | [55] 0.995 | [56] 1 | [57] 0.98 | [58] 0.994 | [59] 0.994 | [60] 0.999 | [61] 0.995 | [62] 0.994 | [63] 0.996 | [64] 0.998 | [65] 0.929 | [66] 0.996 | [67] 0.998 | [68] 0.99 | [69] 0.994 | [70] 0.999

Cc1ccc(NS(=O)(=O)c2ccc(Cl)cc2)c(N=Cc2cc(Cl)cc(Cl)c2O)c1
inactive: [1] 0.952 | [2] 0.965 | [3] 0.955 | [4] 0.961 | [5] 0.961 | [6] 0.958 | [7] 0.96 | [8] 0.968 | [9] 0.954 | [10] 0.962 | [12] 0.961 | [13] 0.929 | [14] 0.958 | [18] 0.945 | [19] 0.95 | [20] 0.948 | [22] 0.965 | [30] 0.949 | [33] 0.967 | [39] 0.968 | [45] 0.971 | [47] 0.936 | [48] 0.946 | [50] 0.951 | [52] 0.949 | [53] 0.963 | [55] 0.962 | [60] 0.96 | [64] 0.958 | [66] 0.959 | [67] 0.959 | [68] 0.943 | [70] 0.959
active: [11] 0.277 | [15] 0.252 | [16] 0.169 | [17] 0.269 | [21] 0.342 | [23] 0.323 | [24] 0.219 | [25] 0.137 | [26] 0.118 | [27] 0.151 | [28] 0.147 | [29] 0.154 | [31] 0.15 | [32] 0.162 | [34] 0.363 | [35] 0.144 | [36] 0.336 | [37] 0.257 | [38] 0.291 | [40] 0.273 | [41] 0.3 | [42] 0.198 | [43] 0.118 | [44] 0.203 | [46] 0.289 | [49] 0.17 | [51] 0.208 | [54] 0.145 | [56] 0.193 | [57] 0.196 | [58] 0.303 | [59] 0.203 | [61] 0.231 | [62] 0.234 | [63] 0.211 | [65] 0.255 | [69] 0.776

Cc1ccc(NS(C)(=O)=O)cc1N=Cc1ccc(Cl)c(Cl)c1
inactive: locus YAL013W, strain DEP1, hits give low values 0.989 | locus YBR229C, strain ROT2, hits give low values 1 | [8] 0.965 | locus YDR150W, strain NUM1, hits give low values 0.879 | locus YEL061C, strain CIN8, hits give low values 1.02 | locus YGR078C, strain PAC10, hits give low values 0.996 | locus YGR229C, strain SMI1, hits give low values 1 | [26] 0.891 | locus YHR087W, strain rtc3, hits give low values 1.03 | locus YJL187C, strain SWE1, hits give low values 1.01 | locus YJR043C, strain POL32, hits give low values 0.989 | locus YJR075W, strain HOC1, hits give low values 0.965 | locus YKL190W, strain CNB1, hits give low values 0.999 | locus YLR039C, strain RIC1, hits give low values 0.984 | locus YLR058C, strain SHM2 (second series), hits give low values 1.02 | locus YLR085C, strain ARP6, hits give low values 1.01 | locus YLR262C, strain YPT6, hits give low values 0.951 | locus YML094W, strain GIM5, hits give low values 0.994 | locus YMR219W, strain ESC1, hits give low values 1.01 | locus YMR263W, strain SAP30, hits give low values 0.988 | locus YNL128W, strain TEP1, hits give low values 0.976 | locus YNL153C, strain GIM3, hits give low values 0.986 | locus YNL298W, strain CLA4 (second series), hits give low values 0.866 | locus YNL322C, strain KRE1, hits give low values 1 | locus YNR030W, strain Alg12, hits give low values 0.983 | locus YOL006C, strain TOP1, hits give low values 0.959 | locus YPL055C, strain LGE1, hits give low values 0.991 | locus YPL241C, strain CIN2, hits give low values 0.993 | locus YPR135W, strain CTF4, hits give low values 0.706
